According to PubChem BioAssay AID485367 (National Center for Advancing Translational Sciences (NCATS), 2010):
Hit rate of the full screen: of about 330,000 compounds, about 560 (0.17%) were called active. Another 1% or so got no clear call; they are omitted. Calls follow the shape of the dose curve; as a rule, active = well fitted inhibition curve with a large enough effect; inconclusive = small, poorly fitted or top-dose-only effect, or effect the other way; inactive = flat fitted curve, though single readings scatter. The entries come from a sample that favours actives as a whole.

The compounds below were run against ATP-dependent 6-phosphofructokinase (Trypanosoma brucei brucei) (UniProt O15648) (assay: qHTS Assay to Find Inhibitors of T. brucei phosphofructokinase). Details: T. brucei PFK, ADP-Glo luminescence; series mostly up to 57.5 µM; activity, negative = inhibition: at the top concentration.
Source text: NIH Molecular Libraries Probe Production Network [MLPCN] NIH Chemical Genomics Center [NCGC] Grant: 1 R03 MH092153-01 PI Name: Malcolm Walkinshaw, University of Edinburgh NCGC Assay Overview: Various species of the protozoan family Trypanosomatidae are responsible for a range of serious human diseases in tropical and subtropical areas of the world. […] Many of the disorders caused by trypanosomatids are fatal if left untreated, but most currently used drugs are inefficient and toxic. […] Oxidative metabolism involving the mitochondrial tricarboxylic acid cycle and oxidative phosphorylation are repressed in these parasites, and recent RNA interference (RNAi) experiments have shown that even partial depletion of certain individual glycolytic enzymes can lead to the death of cultured parasites. One such glycolytic enzyme, phosphofructokinase (PFK), catalyzes the formation of fructose-1,6-bisphosphate (F1,6BP) and ADP from fructose-6-phosphate (F6P) and ATP, and in many metabolic circumstances makes an important contribution to the control of flux through the glycolytic pathway. As a specific glycolytic target, PFK is particularly attractive as it catalyzes the first irreversible step in glycolysis, and structural and kinetic studies have shown very substantial and essential differences from corresponding host enzymes, allowing for the discovery of parasite-selective inhibitors. The goal of this screen is to find small-molecule inhibitors of T. brucei PFK using a biochemical assay that measures PFK activity as a function of ADP production. A luminescence-based assay for T. brucei PFK activity has been developed which uses luciferase to detect production of ADP. Traditional luciferase-based nucleotide detection reagents rely on ATP production as a direct substrate for the luciferase reaction; however, PFK catalyzes the transfer of a phosphate from ATP to F6P, resulting in the net depletion of ATP. To directly measure the ADP product of the PFK reaction, we used the ADP-Glo detection kit (Promega), which utilizes two separate reactions to 1) deplete all remaining uncatalyzed ATP and 2) convert all remaining ADP to ATP, which is then detected through a traditional luciferase-coupled reaction. Compounds were screened as a concentration-titration series that ranged from 57 uM to 0.7 nM.
NCGC Assay Protocol Summary: NCGC Assay Protocol Summary: Substrate buffer was dispensed into white, solid 1536-well plates at 3uL/well in 0.1M triethanolamine (TEA) buffer, pH 8.0, containing final concentrations of 5 mM MgCl2, 0.01% Tween20, 0.5 mM fructose-6-phosphate (F6P) and 0.1mM ATP. Then, 23 nL of compounds or DMSO were delivered to each well using a pin tool. One uL T. brucei PFK (0.1M TEA, 0.01% Tween20, 0.1% bovine serum albumin (BSA) and 1.25nM PFK, final concentrations) was then dispensed, and plates were incubated at room temperature for 45 min. The luminescent detection reagent, ADP-Glo (Promega), was then added in two steps: the first reagent, ADP-Glo (which converts remaining uncatalyzed ATP), was added at 2.5uL/well and incubated for ten minutes at room temperature, and the second component, Kinase Detection reagent (which converts ADP to ATP as a substrate for luciferase-based luminescence), was added immediately after at 5uL/well, followed by one final ten minute room temperature incubation. The plates were measured on a ViewLux plate reader for luminescent signal using a clear filter with a one second exposure. The %Activity was determined from the corrected luminescence values. As no specific T. brucei PFK inhibitors have been identified in the literature, 1x (1.25nM) and 0x PFK enzyme controls (untreated) were included to normalize %Activity of identified inhibitors; 0x enzyme values corresponded to 100%Activity (full inhibition), while 1x PFK enzyme values were used to normalize 0%Activity (no inhibition). Concentration-response curves were fitted to the signals arising from the resulting luminescence. […]
Also: nearly all actives have a fitted effect of over 60% in size.
Potency is read from the fitted curve at half-maximal effect.

ATP-dependent 6-phosphofructokinase (Trypanosoma brucei brucei), sequence (O15648 whole entry, looked up): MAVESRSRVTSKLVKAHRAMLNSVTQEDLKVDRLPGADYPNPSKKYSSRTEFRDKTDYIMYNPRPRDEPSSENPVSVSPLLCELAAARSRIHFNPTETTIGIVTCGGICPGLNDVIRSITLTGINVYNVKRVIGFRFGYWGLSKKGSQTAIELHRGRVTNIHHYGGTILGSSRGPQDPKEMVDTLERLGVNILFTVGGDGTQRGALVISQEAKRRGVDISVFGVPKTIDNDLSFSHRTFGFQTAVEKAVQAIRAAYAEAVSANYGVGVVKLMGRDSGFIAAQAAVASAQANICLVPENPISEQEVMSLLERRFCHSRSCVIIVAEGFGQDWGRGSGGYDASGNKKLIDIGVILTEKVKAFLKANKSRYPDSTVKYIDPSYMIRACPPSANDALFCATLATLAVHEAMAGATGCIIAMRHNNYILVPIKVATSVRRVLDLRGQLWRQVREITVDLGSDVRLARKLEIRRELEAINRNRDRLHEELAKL

Row | SMILES | Potency | activity, negative = inhibition
1 | O=C(Cc1ccc([N+](=O)[O-])cc1)N/N=C/c1ccco1 | 19 µM (active) | 
2 | Cn1nnnc1NCc1ccc(Cl)c(Cl)c1 | 10.7 µM (active) | 
3 | Cc1ccc(-n2c(-c3ccc([N+](=O)[O-])cc3)nc3ccccc3c2=O)cc1 |  | 6.06% (inactive)
4 | CCOP(=S)(OCC)C(O)CCCCCn1c(=O)c(F)cn(C2CCCO2)c1=O (stereo not given) |  | -1.99% (inactive)
5 | CCCCCCN=C(CC)c1c(O)n(CCCC)c(=O)[nH]c1=O |  | -1.16% (inactive)
6 | O=C1/C(=C\c2ccc3c(c2)OCO3)N2CCC1CC2 |  | -7.68% (inactive)
7 | CC(Cc1cccs1)NCc1ccc(Cl)cc1 (stereo not given) |  | -2.43% (inactive)
8 | CCOC(=O)C1SC2(C(F)(F)C(F)F)CC1(O)c1c(c(OC)c3occc3c1OC)O2 (stereo not given) |  | 0.275% (inactive)
9 | COc1ccc(CCn2c(O)c(C=NCCCn3ccnc3)c(=O)[nH]c2=O)cc1OC |  | 7.53% (inactive)
10 | OC(Cn1c2ccccc2c2ccccc21)C[n+]1ccccc1 (stereo not given) |  | -2.56% (inactive)
